# Assay outcomes (PubChem BioAssay)
# Hits are enriched below; roughly 13% of the tested compounds scored in any of these assays.
# Shiga toxin inh – A qHTS for Small Molecule Inhibitors of Shiga Toxin; hit rate 9.2% among 290,000; AID 2315, 2010; Vero cells, Shiga toxin protein synthesis inhibition reporter; inhibition, % at 38.7 µM; in the data active = inhibition mostly above about 28%, no sharp cut-off; inactive = mostly below about 43%
# CHX counter – Cycloheximide Counterscreen for Small Molecule Inhibitors of Shiga Toxin; cell reporter, cycloheximide protein synthesis inhibition counterscreen; hit rate 12% among 300,000; max response, %; in the data active = max response mostly above about 13%, no sharp cut-off; inactive = mostly below about 14%; note: read at 38.3 µM for the half of the compounds with a filed dose
# LASV entry inh – qHTS for Inhibitors of binding or entry into cells for Lassa Virus; Potency, µM (highest dose often 37.9 µM), usual class: inhibitors; AID 540256, 2011; Lassa virus pseudotype entry inhibition, cell reporter; hit rate 1.2% among 300,000; calls by dose curve; tested in HEK293 cells; note: nearly all actives have a fitted effect of over 50% in size
# FMDV antiviral – High Throughput Screening for Foot and Mouth Disease Virus Antivirals; Potency, µM (series often up to 57.9 µM), usual class: inhibitors; hit rate 1.2% among 410,000; AID 1159524, 2015; FMDV antiviral cell-based qHTS; calls by dose curve; tested in HEK293T cells; note: read-out not given here; nearly all actives have a fitted effect of over 45% in size
# HCV inhibitor – qHTS Assay for Inhibitors of Hepatitis C Virus (HCV); Huh7.5.1 HCVcc-Cre infection, luciferase reporter, 44 h; Potency, µM (highest dose often 41.8 µM), actives largely listed as inhibitors; hit rate 3.4% among 340,000; AID 651820, 2012; active = well fitted inhibition curve with a large enough effect; inconclusive = small, poorly fitted or top-dose-only effect, or another doubt; inactive = no such curve, though single readings can be large or run the other way
#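 Compounds are dispensed onto cells plated 4 h earlier at 1,000 per well, with HCVcc-Cre virus (about 0.5 moi) added next. Following 44 h of culture, luminescent signal is measured for 15 sec after 15 min with substrate at room temperature.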
# Marburg entry inh – qHTS for inhibitors of binding or entry into cells for Marburg Virus; hit rate 1.8% among 300,000; AID 540276, 2011; Marburg virus pseudotyped entry inhibition, cell reporter; Potency, µM (doses to about 37.8 µM), actives largely listed as inhibitors; calls by dose curve; tested in HEK293 cells
# A number is an active result; - = inactive; ? = inconclusive; . = no result shown.
SMILES,Shiga toxin inh,CHX counter,LASV entry inh,FMDV antiviral,HCV inhibitor,Marburg entry inh
O=C(NCc1ccco1)c1nc2c(nnn2Cc2ccccc2Cl)c(=O)[nH]1,-,-,13µM,.,?,?
Cc1ccc2[nH]c3c(c2c1)CN(C(=O)CN1CCN(C(=O)c2ccco2)CC1)CC3,-,-,.,.,.,.
CCCCCC/C=C1\CC(C(=O)OCC)Oc2ccccc21 (stereo not drawn) (tested in a mixture with another compound),-,-,.,.,.,.
CCNC(=S)NNC(=O)c1csc(CC)c1,-,-,-,-,-,-
O=C(CSc1n[nH]c(=O)n1-c1cccnc1)Nc1ccccc1,-,-,.,-,-,.
FC(F)c1nc2ccccc2[nH]1,-,-,-,-,-,-
Brc1ccc(-c2cn3ccccc3n2)s1,70,32,?,-,8.9µM,?
N=c1c2c(n(Cc3ccc(Cl)cc3)c3c1CCC3)CCC2,-,-,?,?,?,?
O=[N+]([O-])c1cc(-c2cnc3ccccc3n2)ccc1Cl,-,-,.,-,-,?
COc1ccc(CCN(Cc2cc3cc(C)c(C)cc3nc2Cl)C(=O)C2CC2)cc1,-,-,?,.,-,?
COc1ccc(CCNS(=O)(=O)c2ccc3c(c2)NC(=O)C(C)S3)cc1OC (stereo not drawn),-,-,-,-,25µM,?
CC1=C(C(=O)N2CCCCCC2)CC(CC(=O)NCCCCc2ccccc2)C(=O)N1CCC1=CCCCC1 (stereo not drawn),.,.,.,-,.,.
Oc1ccc(-c2csc(Nc3ccccn3)n2)cc1,122,43,-,-,-,?
O=c1[nH]c(Cc2ccc(F)cc2)nc2scc(-c3ccc(F)cc3)c12,-,17,-,-,-,?
Cc1ccc(NC(=O)c2ccccc2Cl)c(Cl)c1,69,42,-,-,-,-
Cc1cccc(C)c1-n1ncc(C(=O)N2CCN(c3ccccn3)CC2)c1C1CCN(C(=O)OC(C)(C)C)CC1,.,.,?,-,.,.
O=C(c1ccncc1)N1CCc2ccccc2C1,-,-,.,-,-,.
COc1ccc2c(=O)c3c(=O)n(-c4ccccc4)c(-c4ccco4)nc3oc2c1,-,-,-,-,-,-
CCN(C(=O)COC(=O)c1cc(-c2ccc(C)o2)nc2ccccc12)C1CCS(=O)(=O)C1 (stereo not drawn),-,-,?,-,-,-
COc1ccc(-c2nc(NCCN(C)C)nc3ccsc23)c(C)c1,.,.,.,-,.,.
CC(=O)c1ccc(NS(=O)(=O)c2cccc(C)c2)cc1,89,36,-,-,-,?
CN(CCCC1CCCC1)C(=O)CCc1nnc(-c2ccccc2)o1,53.3,32.3,-,-,-,?
S=C1NC2(CCCC2)N=C1c1ccccc1,-,21.4,.,-,-,.
COc1cc(C2NC(=S)NC(C)=C2C(=O)Nc2ccc(C)cc2)ccc1O (stereo not drawn),71,45,-,-,-,?
Cc1cccc(NC(=O)c2sc3nc(-c4ccc(F)cc4)cn3c2C)n1,-,-,-,-,?,?
SMILES,Shiga toxin inh,CHX counter,LASV entry inh,FMDV antiviral,HCV inhibitor,Marburg entry inh
O=C(Nc1cccs1)Nc1cccnc1Cl,58.9,60.4,-,-,-,-
Clc1cccc(N=NN2CCOCC2)c1Cl,-,20,.,-,-,.
Oc1ccccc1/C=N/Nc1ccnc(SCc2ccccc2)n1,-,24,-,-,-,-
CC1(C)OC(=O)C=C[C@@]2(C)C1C[C@@H](O)[C@]1(C)C2CC[C@@]2(C)C(c3ccoc3)OC(=O)[C@H]3O[C@]321 (stereo partly drawn),.,.,.,-,.,.
CC(=O)c1ccc(N2CCN(C(=S)Nc3ccccc3C(F)(F)F)CC2)cc1,-,-,?,?,?,?
Cc1cccc2cc(CN(Cc3ccccc3)C(=S)NCCCN(C)C)c(=O)[nH]c12,-,-,-,-,?,4µM
CC(C)c1ccc(/C=C/C(=O)NCCCc2ccccc2)cc1,-,-,-,-,-,-
CCC1(O)C(=O)OCc2c1cc1n(c2=O)Cc2cc3cc(O)ccc3nc2-1 (stereo not drawn),.,.,.,-,-,.
Cc1cc(C)nc(NC(=O)c2cccs2)c1,.,21,.,-,-,.
COc1ccc(-c2cn3c(C)c(C(=O)Nc4cccc(C)n4)sc3n2)cc1,-,12,?,-,?,?
Cc1nc2c(C(=O)N3CCCCC3)cnn2c(C)c1Cc1ccccc1F,157,71,-,-,-,-
